Several values for one entry are separate records, joined by “and”; a condition that tells them apart may be missing. Identical values can stand only once. Activity calls are given as the source filed them.
Columns and labels:
[1] = small molecules captured by biotinylated probe aFSTL3 – biochemical, small-molecule microarray, fluorescence 635/667, stem cell growth factor project, primary screen (AID 1064); conditions: higher = more signal;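 also: measures binding of the biotinylated anti-FSTL3 antibody to printed compounds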
[2] = binders from COS7 lysate, DM2A8 probe, primary screen, torsin A project, cell lysate, small-molecule microarray, fluorescence 635/667 (AID 1065); conditions: higher = more signal, COS7 lysate expressing mutant human TOR1A
[3] = small molecules captured by biotinylated probe aFGF2 – biochemical, small-molecule microarray, fluorescence 635/667, stem cell growth factor project, primary screen (AID 1067); conditions: higher = more signal;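 also: measures binding of biotinylated aFGF2 protein to printed compounds on slides; z-score merges feature fluorescence and signal-to-noise across triplicate slides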
[4] = small molecules captured by biotinylated probe aFGF10 – biochemical, small-molecule microarray, fluorescence 635/667, stem cell growth factor project, primary screen (AID 1071); conditions: higher = more signal;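 also: score merges 667 nm spot intensity and signal to noise from triplicate slides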
[5] = target: Neurogenic locus notch homolog protein 2 (Homo sapiens) (UniProt Q04721); assay: small molecules binding Notch2 protein – biochemical, small-molecule microarray, 635 nm fluorescence, stem cell growth factors, primary screen (AID 1073); conditions: higher = more signal
[6] = target: Pro-neuregulin-1, membrane-bound isoform (Homo sapiens) (UniProt Q02297); assay: small molecules binding neuregulin-1 protein – biochemical, small-molecule microarray, fluorescence 635/667, psychiatric disease protein project, primary screen (AID 1075); conditions: NRG1 binding, 635 nm fluorescence, higher = more signal;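 also: score combines 667 nm spot fluorescence with signal to noise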
Sequence of Pro-neuregulin-1, membrane-bound isoform (Homo sapiens) (Q02297 whole entry, looked up, the tested form may be a part, canonical isoform): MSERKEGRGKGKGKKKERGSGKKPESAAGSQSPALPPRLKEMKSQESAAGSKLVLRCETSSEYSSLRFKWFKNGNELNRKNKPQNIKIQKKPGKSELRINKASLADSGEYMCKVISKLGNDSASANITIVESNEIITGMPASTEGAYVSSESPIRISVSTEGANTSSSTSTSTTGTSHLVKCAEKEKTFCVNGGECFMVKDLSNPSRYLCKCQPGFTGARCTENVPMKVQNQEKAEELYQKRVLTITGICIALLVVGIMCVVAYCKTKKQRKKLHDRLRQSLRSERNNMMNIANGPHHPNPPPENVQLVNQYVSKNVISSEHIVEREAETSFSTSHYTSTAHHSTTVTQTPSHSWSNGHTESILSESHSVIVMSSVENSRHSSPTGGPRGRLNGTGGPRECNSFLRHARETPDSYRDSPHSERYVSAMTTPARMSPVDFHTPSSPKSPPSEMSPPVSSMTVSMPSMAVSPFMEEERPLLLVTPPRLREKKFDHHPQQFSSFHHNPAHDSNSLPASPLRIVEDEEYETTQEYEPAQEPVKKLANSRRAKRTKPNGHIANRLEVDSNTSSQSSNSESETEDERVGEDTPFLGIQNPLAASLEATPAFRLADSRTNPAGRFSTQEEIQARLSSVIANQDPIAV

[7] = system: Neuregulin-1 EGF-like domain; assay: small molecules binding NRG1 EGF domain – biochemical, small-molecule microarray, 635 nm fluorescence, primary screen (AID 1081); conditions: higher = more signal;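 also: binding of the protein to compounds printed on small-molecule microarray slides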
[8] = FRG1 expression reporter modulators in myotubes – cell-based, C2C12 myotubes, firefly/Renilla luciferase, luminescence, FRG1 inhibition for FSHD, primary screen (AID 1084); conditions: FRG1 promoter luciferase, higher = more signal, called active from +8 up or from −8 down
[9] = small molecules captured by biotinylated probe aFST – biochemical, small-molecule microarray, fluorescence 635/667, stem cell growth factor project, primary screen (AID 1086); conditions: higher = more signal;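 also: score merges 667 nm fluorescence with signal-to-noise of each printed compound spot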
[10] = binders of probe aHhip on microarray, primary screen, stem cell growth factor project, biochemical, small-molecule microarray, fluorescence 635/667 (AID 1087); conditions: higher = more signal;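 also: score merges spot fluorescence at 667nm with spot signal to noise ratio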
[11] = system: PRMT1 (protein arginine N-methyltransferase 1); assay: small molecules binding arginine methyltransferase PRMT1 – biochemical, small-molecule microarray, 635 nm fluorescence, primary screen (AID 1088); conditions: higher = more signal;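 also: binding of Prmt1 protein to compounds spotted on small-molecule microarray slides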
[12] = growth effects on S. cerevisiae YJM789 – YJM789 clinical isolate, OD600, 24 h, basal, primary screen (AID 1089); conditions: higher = more signal, called active from +8 up or from −8 down;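 also: growth of clinical yeast isolate S. cerevisiae YJM 789 seeded 1000 cells per well; test concentration not given here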
[13] = S. pombe growth modifiers, basal conditions – strain 972, OD600, 24 h, no modulator, primary screen (AID 1090);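 also: basal condition with compound alone and no growth modifier present; test concentration not given here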; conditions: S. pombe 972 growth, higher = more signal, called active from +8 up or from −8 down
[14] = budding yeast growth modifiers under rapamycin – strain BY4716, OD600, 96 h, primary screen (AID 1091); also: test concentration not given here; conditions: S. cerevisiae BY4716 + rapamycin, higher = more signal, called active from +8 up or from −8 down
[15] = target: Torsin-1A-interacting protein 2 (Homo sapiens) (UniProt Q8NFQ8); assay: small molecules binding lysate-expressed LULL1 – cell lysate, human LULL1 lysate, 635/667 nm fluorescence, primary screen (AID 1092); conditions: small-molecule microarray, hLULL1 lysate binding, 635 nm fluorescence; higher = more signal;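 also: probe is lysate of COS7 cells overexpressing human LULL1; score merges per-feature 667 nm fluorescence with signal-to-noise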
Sequence of Torsin-1A-interacting protein 2 (Homo sapiens) (Q8NFQ8 whole entry, looked up): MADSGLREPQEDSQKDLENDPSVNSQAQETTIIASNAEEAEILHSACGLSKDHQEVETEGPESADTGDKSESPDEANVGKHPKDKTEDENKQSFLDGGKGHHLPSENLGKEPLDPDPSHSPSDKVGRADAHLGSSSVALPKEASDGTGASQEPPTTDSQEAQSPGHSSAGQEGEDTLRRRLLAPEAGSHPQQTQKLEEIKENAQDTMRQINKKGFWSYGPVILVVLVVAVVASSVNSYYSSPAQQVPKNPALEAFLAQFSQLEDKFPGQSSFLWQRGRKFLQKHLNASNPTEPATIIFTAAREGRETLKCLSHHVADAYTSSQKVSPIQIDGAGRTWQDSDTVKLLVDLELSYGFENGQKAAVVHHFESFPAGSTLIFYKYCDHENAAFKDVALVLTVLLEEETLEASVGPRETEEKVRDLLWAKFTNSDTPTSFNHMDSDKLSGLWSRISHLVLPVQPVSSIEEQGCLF

[16] = optical density change of DRC41 E. coli – strain DRC41, OD650, 24 h, E. coli filamentation project, primary screen (AID 1093);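 also: MC1000 strain lacking acrAB efflux and sulA so SOS filamentation is blocked; test concentration not given here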; conditions: E. coli DRC41 growth, higher = more signal, called active from +8 up or from −8 down
[17] = probe aLefty2 binding to arrayed compounds – biochemical, biotinylated probe, 635/667 nm fluorescence, primary screen (AID 1094); conditions: small-molecule microarray, higher = more signal;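 also: score merges spot fluorescence near 667 nm with spot signal-to-noise ratio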
[18] = system: Noggin (protein binding on small-molecule microarray); assay: small molecules binding Noggin protein – biochemical, 635/667 nm fluorescence, primary screen (AID 1095); conditions: 635 nm fluorescence, higher = more signal;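 also: score merges 667 nm feature fluorescence with signal to noise over triplicate slides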
[19] = target: Neurogenic locus notch homolog protein 3 (Homo sapiens) (UniProt Q9UM47); assay: small molecules binding NOTCH3 protein – biochemical, 635/667 nm fluorescence, primary screen (AID 1096); conditions: small-molecule microarray, 635 nm fluorescence, higher = more signal
Sequence of Neurogenic locus notch homolog protein 3 (Homo sapiens) (Q9UM47 whole entry, looked up): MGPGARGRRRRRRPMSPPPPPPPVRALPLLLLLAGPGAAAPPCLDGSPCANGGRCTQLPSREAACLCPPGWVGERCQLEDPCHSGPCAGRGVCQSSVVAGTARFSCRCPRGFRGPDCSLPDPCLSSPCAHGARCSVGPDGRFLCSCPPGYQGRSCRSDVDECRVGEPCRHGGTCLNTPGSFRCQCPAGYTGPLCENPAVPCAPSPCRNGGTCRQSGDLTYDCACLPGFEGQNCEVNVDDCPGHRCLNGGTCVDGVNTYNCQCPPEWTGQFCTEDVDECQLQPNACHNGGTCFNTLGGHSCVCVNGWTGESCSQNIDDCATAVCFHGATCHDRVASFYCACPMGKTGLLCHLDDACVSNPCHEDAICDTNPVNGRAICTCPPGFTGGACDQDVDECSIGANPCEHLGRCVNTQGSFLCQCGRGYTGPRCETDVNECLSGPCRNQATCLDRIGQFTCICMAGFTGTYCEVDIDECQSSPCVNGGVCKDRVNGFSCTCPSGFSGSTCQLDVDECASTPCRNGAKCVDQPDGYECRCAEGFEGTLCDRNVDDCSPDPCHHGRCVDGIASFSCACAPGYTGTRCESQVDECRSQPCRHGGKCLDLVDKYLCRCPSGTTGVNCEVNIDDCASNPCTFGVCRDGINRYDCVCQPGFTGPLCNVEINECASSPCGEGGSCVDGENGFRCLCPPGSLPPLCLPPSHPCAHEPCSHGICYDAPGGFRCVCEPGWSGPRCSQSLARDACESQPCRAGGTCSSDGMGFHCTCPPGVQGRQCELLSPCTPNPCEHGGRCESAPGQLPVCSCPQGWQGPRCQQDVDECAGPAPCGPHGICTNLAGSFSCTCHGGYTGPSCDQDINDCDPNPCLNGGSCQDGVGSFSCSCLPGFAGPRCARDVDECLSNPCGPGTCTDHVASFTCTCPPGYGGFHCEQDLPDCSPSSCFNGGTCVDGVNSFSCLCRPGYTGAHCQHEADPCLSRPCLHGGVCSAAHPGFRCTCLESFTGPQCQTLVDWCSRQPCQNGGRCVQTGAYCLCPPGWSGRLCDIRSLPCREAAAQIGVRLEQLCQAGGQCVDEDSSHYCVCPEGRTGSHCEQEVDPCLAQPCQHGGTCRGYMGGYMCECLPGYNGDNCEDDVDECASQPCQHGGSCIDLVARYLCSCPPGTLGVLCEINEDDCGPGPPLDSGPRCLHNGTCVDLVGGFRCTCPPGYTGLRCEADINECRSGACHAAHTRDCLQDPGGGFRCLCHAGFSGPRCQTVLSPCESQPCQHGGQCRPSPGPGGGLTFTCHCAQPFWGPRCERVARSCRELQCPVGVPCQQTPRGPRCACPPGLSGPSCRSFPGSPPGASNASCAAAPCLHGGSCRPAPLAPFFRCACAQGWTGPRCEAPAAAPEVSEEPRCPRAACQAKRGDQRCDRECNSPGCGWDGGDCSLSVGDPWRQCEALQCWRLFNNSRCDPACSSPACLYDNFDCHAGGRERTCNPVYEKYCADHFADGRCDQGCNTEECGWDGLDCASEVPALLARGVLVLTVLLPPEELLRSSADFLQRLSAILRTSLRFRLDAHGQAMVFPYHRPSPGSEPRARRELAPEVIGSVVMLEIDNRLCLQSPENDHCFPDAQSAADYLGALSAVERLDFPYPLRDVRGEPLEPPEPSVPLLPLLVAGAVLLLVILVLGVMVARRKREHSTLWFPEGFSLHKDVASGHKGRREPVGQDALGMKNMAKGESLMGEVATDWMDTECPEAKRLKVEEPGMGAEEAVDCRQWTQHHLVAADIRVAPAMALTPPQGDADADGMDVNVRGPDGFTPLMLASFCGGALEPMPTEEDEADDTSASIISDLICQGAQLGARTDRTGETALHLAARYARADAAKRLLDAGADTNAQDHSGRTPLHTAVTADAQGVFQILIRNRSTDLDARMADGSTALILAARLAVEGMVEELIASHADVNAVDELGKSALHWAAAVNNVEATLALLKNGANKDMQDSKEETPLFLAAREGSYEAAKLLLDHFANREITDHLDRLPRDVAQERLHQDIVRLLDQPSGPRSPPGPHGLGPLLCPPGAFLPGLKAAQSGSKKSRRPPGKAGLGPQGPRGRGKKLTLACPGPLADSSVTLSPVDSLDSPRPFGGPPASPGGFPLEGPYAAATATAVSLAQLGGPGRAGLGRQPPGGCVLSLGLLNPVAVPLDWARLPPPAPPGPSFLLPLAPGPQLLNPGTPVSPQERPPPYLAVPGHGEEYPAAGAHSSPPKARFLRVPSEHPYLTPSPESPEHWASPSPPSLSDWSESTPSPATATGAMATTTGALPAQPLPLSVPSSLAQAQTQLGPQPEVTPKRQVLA

[20] = probe aEGFR binding to arrayed compounds – biochemical, biotinylated probe, 635/667 nm fluorescence, primary screen (AID 1097); conditions: small-molecule microarray, higher = more signal;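 also: probe is a biotinylated anti-EGFR antibody binding compounds printed on slides; score combines fluorescence near 667 nm and signal to noise of each spot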

## C=CCN(Cc1ccccc1)C(=O)C(c1cccs1)N(C(=O)/C=C\C(=O)O)c1ccc(CCO)cc1 (stereo not given)
[1]
  composite z-score: 1.05 and 0.697
[2]
  composite z-score: -1.89 and -1.8
[3]
  composite z-score: -0.175 and -0.232
[4]
  composite z-score: -1.05 and -0.73
[5]
  composite z-score: -1.36 and -1.96
[6]
  composite z-score: -0.789 and -0.264
[7]
  composite z-score: 1.25 and 1.43
[8]
  z-score: 0.0388 (inactive) and -0.725 (inactive)
[9]
  composite z-score: -0.966 and -0.865
[10]
  composite z-score: -0.369 and 0.205
[11]
  composite z-score: -0.0611 and -0.636
[12]
  z-score: -0.0499 (inactive) and -0.0798 (inactive)
[13]
  z-score: -0.0594 (inactive) and 0.33 (inactive)
[14]
  z-score: -0.184 (inactive) and 0.0995 (inactive)
[15]
  composite z-score: 3.59 and 1.9
[16]
  z-score: 0.478 (inactive) and -0.0137 (inactive)
[17]
  composite z-score: -0.0927 and -0.205
[18]
  composite z-score: -2.05 and -1.63
[19]
  composite z-score: -1.46 and -0.922
[20]
  composite z-score: -0.239 and -0.321

## CC(CO)N1C(=O)[C@@H]2C3C(=O)OCCC=C[C@H]3OC23C=CCN(CCN2CCOCC2)C(=O)[C@@H]13 (stereo not given in full)
[1]
  composite z-score: -0.316 and 0.246
[2]
  composite z-score: -1.28 and 0.759
[3]
  composite z-score: -0.166 and -0.085
[4]
  composite z-score: -0.376 and -0.591
[5]
  composite z-score: -0.0931 and 0.0406
[6]
  composite z-score: -0.256 and 1.91
[7]
  composite z-score: 0.678 and 0.666
[8]
  z-score: 0.12 (inactive) and 0.497 (inactive)
[9]
  composite z-score: 0.106 and 0.0417
[10]
  composite z-score: -0.399 and -0.119
[11]
  composite z-score: -0.353 and 1.34
[12]
  z-score: 0.517 (inactive) and -1.32 (inactive)
[13]
  z-score: -0.0581 (inactive) and -1.22 (inactive)
[14]
  z-score: 0.565 (inactive) and -0.233 (inactive)
[15]
  composite z-score: -0.634 and 3.22
[16]
  z-score: -0.381 (inactive) and -0.16 (inactive)
[17]
  composite z-score: -0.186 and 0.166
[18]
  composite z-score: -0.0409 and 0.0947
[19]
  composite z-score: 0.331 and 0.465
[20]
  composite z-score: -0.207 and -0.0046

## C=C[C@@H](OC)[C@H](O)c1ccc(OC)c(O)c1
[1]
  composite z-score: -0.407 and 0.724
[2]
  composite z-score: 0.415 and -0.675
[3]
  composite z-score: 0.177 and -0.175
[4]
  composite z-score: 0.0573 and -1.49
[5]
  composite z-score: 0.113 and -0.602
[6]
  composite z-score: -0.44 and -0.559
[7]
  composite z-score: 0.225 and -0.758
[8]
  z-score: 0.0163 (inactive) and -0.152 (inactive)
[9]
  composite z-score: -0.209 and -0.844
[10]
  composite z-score: -0.0994 and -0.296
[11]
  composite z-score: 0.852 and -0.645
[12]
  z-score: -0.722 (inactive) and -0.94 (inactive)
[13]
  z-score: -0.322 (inactive) and -0.469 (inactive)
[14]
  z-score: -0.116 (inactive) and -0.423 (inactive)
[15]
  composite z-score: -0.1 and -0.81
[16]
  z-score: 0.77 (inactive) and 1.76 (inactive)
[17]
  composite z-score: -0.17 and -0.109
[18]
  composite z-score: 0.941 and 0.0939
[19]
  composite z-score: -0.233 and -1.14
[20]
  composite z-score: -0.277 and -0.33

## O=c1n(-c2ccccc2)c(=O)n2n1CC[C@@H]1C(=NOC[C@@H](O)COCc3ccco3)[C@H]3O[C@H]3[C@@H](O)[C@@H]12
[1]
  composite z-score: -0.538 and -0.609
[2]
  composite z-score: 1.27 and 1.24
[3]
  composite z-score: -0.209 and -0.258
[4]
  composite z-score: 0.265 and -0.486
[5]
  composite z-score: -0.0496 and 0.156
[6]
  composite z-score: -0.498 and -0.0731
[7]
  composite z-score: 0.874 and -0.672
[8]
  z-score: 0.193 (inactive) and -0.52 (inactive)
[9]
  composite z-score: 0.0872 and 0.231
[10]
  composite z-score: -0.0994 and -0.069
[11]
  composite z-score: 1.23 and -0.267
[12]
  z-score: -0.188 (inactive) and 0.0291 (inactive)
[13]
  z-score: -0.7 (inactive) and 0.498 (inactive)
[14]
  z-score: 0.0488 (inactive) and 0.801 (inactive)
[15]
  composite z-score: 0.264 and -1.26
[16]
  z-score: -0.517 (inactive) and 0.0684 (inactive)
[17]
  composite z-score: -0.107 and -0.0797
[18]
  composite z-score: 1.06 and 0.325
[19]
  composite z-score: 0.827 and -0.585
[20]
  composite z-score: -0.139 and -0.0512

## O=C(NN=C1C[C@@H](O)[C@@H](O)[C@@H]2[C@@H]3C(=O)N(Cc4ccc5c(c4)OCO5)C(=O)[C@@H]3CC[C@H]12)OCc1ccccc1
[1]
  composite z-score: -0.196
[2]
  composite z-score: 1.64
[3]
  composite z-score: -0.025
[4]
  composite z-score: -0.348
[5]
  composite z-score: 0.64
[6]
  composite z-score: -1.21
[7]
  composite z-score: -1.43
[8]
  z-score: -0.0282 (inactive)
[9]
  composite z-score: 0.965
[10]
  composite z-score: -0.387
[11]
  composite z-score: 1.15
[12]
  z-score: 0.48 (inactive)
[13]
  z-score: -0.157 (inactive)
[14]
  z-score: 0.191 (inactive)
[15]
  composite z-score: -0.815
[16]
  z-score: 1.01 (inactive)
[17]
  composite z-score: -0.0047
[18]
  composite z-score: 0.707
[19]
  composite z-score: -0.0259
[20]
  composite z-score: -0.0828

## CO[C@H]1COC(=O)CC=C[C@@H](C)COC(=O)[C@H](CCSC)NC(=O)CC=C[C@@H]1C
[1]
  composite z-score: -0.638 and -0.893
[2]
  composite z-score: 2.71 and 2.84
[3]
  composite z-score: 0.561 and -0.386
[4]
  composite z-score: -0.174 and -0.853
[5]
  composite z-score: -0.375 and -0.583
[6]
  composite z-score: -0.591 and -1.25
[7]
  composite z-score: 1.01 and 0.444
[8]
  z-score: -0.172 (inactive) and -0.845 (inactive)
[9]
  composite z-score: 0.536 and 0.0907
[10]
  composite z-score: 0.12 and -0.154
[11]
  composite z-score: 1.55 and 1.54
[12]
  z-score: 0.833 (inactive) and -0.697 (inactive)
[13]
  z-score: -0.201 (inactive) and -0.712 (inactive)
[14]
  z-score: 0.35 (inactive) and -0.862 (inactive)
[15]
  composite z-score: -0.649 and -1.15
[16]
  z-score: 0.32 (inactive) and -0.145 (inactive)
[17]
  composite z-score: -0.114 and -0.0629
[18]
  composite z-score: 1.64 and 2.04
[19]
  composite z-score: 0.593 and 0.59
[20]
  composite z-score: 0.49 and 0.59

## CC(C)=NO[C@@H](C)c1cc(-c2c(C)cc(C)cc2C)no1
[1]
  composite z-score: 1.18
[2]
  composite z-score: -0.146
[3]
  composite z-score: -0.135
[4]
  composite z-score: 0.0794
[5]
  composite z-score: -0.243
[6]
  composite z-score: -0.0227
[7]
  composite z-score: -0.304
[8]
  z-score: 0.122 (inactive)
[9]
  composite z-score: -0.163
[10]
  composite z-score: 0.0854
[11]
  composite z-score: -0.389
[12]
  z-score: -0.166 (inactive)
[13]
  z-score: -3.55 (inactive)
[14]
  z-score: -0.0423 (inactive)
[15]
  composite z-score: 0.168
[16]
  z-score: -0.272 (inactive)
[17]
  composite z-score: -0.122
[18]
  composite z-score: 0.412
[19]
  composite z-score: -0.434
[20]
  composite z-score: -0.101
